# Experimental data from the supplement of paper PMC6555819.
# Legend:
# Assay in all cases: PBM binding z-score (relative to random genomic background probes); higher = stronger binding; sequences stand for … in GC…GCGATTGACAGCGTAGAATGAAGG
# [1] = test system: RARb homodimer (NR concentration 270 nM)
# Procedure, shortened: (§1)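 Antibodies against each partner of ligand-free nuclear receptor dimers (one per run) detected binding on custom Agilent 4×180K protein-binding microarrays after 1 h incubation. The double-stranded probes had 34-nt variable regions carrying direct-repeat seeds, single-nucleotide variants, half-site ablations and random human genomic background sequences. Binding z-scores, from regression-normalized fluorescence, use the random background probes as reference.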
# [2] = test system: RARg:RXRa (NR concentration 270 nM, RXRa partner concentration 90 nM)
# Procedure, shortened: as §1
# [3] = test system: RARg homodimer (NR concentration 270 nM)
# Procedure, shortened: as §1
# [4] = test system: RXRa DBDmut IVT, anti-RXR (DBD mutation: RXRa K156A/R161A, NR concentration 90 nM)
# Procedure, shortened: as §1
# [5] = test system: RXRa homodimer (NR concentration 180 nM)
# Procedure, shortened: as §1
# [6] = test system: THRa:RXRa (NR concentration 90 nM, RXRa partner concentration 90 nM)
# Procedure, shortened: as §1
# [7] = test system: THRa homodimer (NR concentration 90 nM)
# Procedure, shortened: as §1
# [8] = test system: VDR homodimer (NR concentration 270 nM)
# Procedure, shortened: as §1
Sequence,PBM binding z-score [1],PBM binding z-score [2],PBM binding z-score [3],PBM binding z-score [4],PBM binding z-score [5],PBM binding z-score [6],PBM binding z-score [7],PBM binding z-score [8]
GTACCAAGGTGAATAGGTCGCTGATGAGTAGGCG,1.69,2.65,1.53,-0.316,1.66,1.59,0.0254,-0.0986
GCAGACAGGTGAAACGGAGGTAACTCAGGGTGGC,0.345,1.4,0.25,-0.66,0.757,1.83,-0.0224,-0.566
GGAACGAGGGCAAGTTGATAACAGAGTTTGATGG,1.22,1.6,2.06,2.29,0.775,1.13,0.176,1.74
AGTCAAAGTTCATCTAGGTAACGTCAGATATGCT,3.92,5.76,6.22,4.83,4.45,3.18,0.387,5.66
CCTATTAGTTGACCATAAAGGCAACCGAAGCTCG,0.622,0.557,0.504,0.578,0.337,0.39,0.543,0.626
ATATGAAGGTTAGCTGGGGTCATTCAGACTAGGC,4.37,4.69,3.82,1.97,6.06,5.24,3.38,5.65
TCTCGGACGACACGAAAGGTCAGAGCTCGACATC,4.33,4.43,4.55,0.759,4.8,2.77,0.521,0.805
TCTCGGAGAACACGAAGGTCAGAGCTTTCCAGAG,2.86,1.7,1.58,0.25,1.61,1.18,-0.552,-0.097
CCTTACGGGTCACGAGGTTATAGCTCGACGAGCG,3.93,6.04,5.15,1.74,6.98,3.73,0.989,1.76
TCGAGTAGCTTAGGGGCATTCAGAATGGCGTCGA,0.0653,-0.284,-0.446,0.27,0.216,0.657,-0.487,0.282
TCTAGTTGGTCAAAGGTCACACTCTCGAAATGCG,5.1,6.72,5.71,1.96,7.91,4.01,2.1,2.53
ATCTCTAGGCAAAGATAGTTCAGTGAATGCAAAT,0.533,0.288,0.586,-0.0612,-0.0781,0.0396,-0.577,0.0259
CGTCAAAGTTCAACTAAGGTAACGTACAGCACGC,4.47,6.1,6.82,4.86,5.14,5.27,2.13,4.15
GCGACTGGGGCATCAGCAGGTCACCATAACTTAA,3.25,3.79,2.47,-0.121,2.14,3.02,1.44,0.619
GGAACGAGTGCAAAGTTGATAGCATCTGTCGACG,-0.159,0.335,0.145,3.22,0.874,-0.385,-0.711,1.88
CGTCCAAGGTCGAGGTCAGTGAAAGAGACTCGAA,4.16,4.8,5.32,2.57,4.65,3.93,2.42,2.96
CCCACTGGGCCATCAGGTCATTGATATCAACGTT,2.77,2.09,1.65,-0.268,1.3,3.22,3.16,1.66
TAGCCTAGGTCATTCAGGGGCCATTATAGAAAGC,3.54,6.28,4.48,2.04,3.12,3.69,1.13,1.96
GCTATTAGTTTAAAGGGCAACCGAATGATTCTCG,2.38,1.36,1.44,1.56,1.05,0.923,0.375,0.916

Sequence,PBM binding z-score [1],PBM binding z-score [2],PBM binding z-score [3],PBM binding z-score [4],PBM binding z-score [5],PBM binding z-score [6],PBM binding z-score [7],PBM binding z-score [8]
ACTAGCAGGCCACGGGTCACTCAAGATTAGTCCG,2.64,2.22,2.04,0.0998,2.18,1.85,0.298,0.215
ATACCAAGGTGATCGTCAGGTCGTTGATACTAAC,1.14,1.4,0.502,-0.0242,0.916,2.98,1.76,1.12
GCGACTCGGGCATCAGCAGGTTACCATAACTTAA,0.226,0.257,0.0755,-0.281,0.133,0.266,-0.36,-0.501
TAGCCTAGGTCATTCAGCGGCCAGTATAGAAAGC,2.81,5.65,4.44,1.85,3.07,2.74,0.53,1.04
GCGACTGGGGCAAACCAGGTTACCATAAGGTTGG,1.29,0.596,0.516,-0.486,0.616,3.93,0.684,-0.202
TCTGCCAGGTCAACGATGGTCAGCTAATCTGCTA,3.43,4.4,5.08,1.41,3.42,3.55,1.7,0.359
GCTAGCAGGCCATTTGGATCACTCAATGACGGGC,-0.535,-0.278,-0.00293,0.0121,-0.0428,-0.754,-0.938,-0.518
CGAACGAGGGCATGAGTTGATATCAAATGCCGAT,0.794,1.37,1.81,2.39,0.883,1.14,-0.157,2.28
ATAGAAAGGTCGACGAGGTGAGTATACACCGTTT,2.88,3.98,3.86,1.03,4.18,3.62,0.52,1.1
ACTTACGGGTCAACGAGGTTATCGCACGCGTATA,3.52,5.86,5.38,3,6.75,4.19,1.23,4.34
CCTACTGGGCCTAAAAGGTCATTGATGCCGATAA,4.24,4.67,3.93,0.753,4.91,3.08,0.544,2.73
TCGAGTAGGGTAGTCGGGGCATTCAGCCAACATA,0.403,-0.271,-0.538,0.261,-0.197,0.368,0.185,0.229
TCTTGTAGATCAATAGAGGTTAGGAAAGTGCGCT,0.826,0.947,0.486,0.658,1.29,2,-0.0407,0.48
CCTACTGGGCCAGCAGGTCATTGATATCAACGTT,2.26,2.03,1.62,-0.531,1.6,1.86,0.347,0.812
ATATGTAGGTTAGATGGGGTCATTCAGACTAGGC,3.8,4.06,2.93,2.39,5.63,5.15,3.28,5.95
ACTTTTAGTTGACTTAGGGCAACCGATACGACGC,1.37,1.1,1.22,1.12,0.756,1.64,0.763,0.282
CGTCCAAGGTCAGCAGCTCAGTGAAAGCGACGTG,3.86,5.03,5.8,2.64,4.07,3.44,1.99,0.868
GCTGCTAGGTCAACTGACGGTCAGCTAAAGCTCG,4.31,6.76,5.94,1.64,3.33,3.21,0.993,-0.00537
ATATGTAGGGTAAGGGTCATTCAGGTTGGTTCGC,4.19,4.59,3.27,2.16,5.38,3.68,2.68,5.02

Sequence,PBM binding z-score [1],PBM binding z-score [2],PBM binding z-score [3],PBM binding z-score [4],PBM binding z-score [5],PBM binding z-score [6],PBM binding z-score [7],PBM binding z-score [8]
TTGAGTAGGTTAGGGGCATTCAGAATGGCGTCGA,1.7,0.491,0.689,0.378,0.569,1.14,1.29,1.51
GGAACGAGGGCATTCGCGTTGATAGCATGGCGAT,0.582,0.978,1.21,2.75,0.746,1.08,-0.426,1.79
TCTATTAGTTGAAGGGCAAGCGACGAGTCCGTTT,1.28,0.558,0.708,1.59,0.725,0.196,0.0509,1.23
CAAACTAGGTCACCGGAAGGTTAAAGTCCGCATG,4.56,6.51,5.79,2.08,4.2,3.84,2.36,1.28
GCCGACAGGTGAAACGCAGGTAACTCAGGGTGGC,-0.0352,0.819,0.229,-0.346,0.514,1.35,-0.657,-0.993
TCTTGTAGATCAAAGGTTAAGAAAGCCGAAGCCT,1.36,1.68,0.776,0.652,3.27,1.27,-0.357,-0.0957
TCATATAGGTAAAAGTTGAAAGTCGGTGTGGTAA,0.645,0.703,0.395,1.69,1.83,0.586,-0.0355,0.425
GCTTGTAGTTCAAGGTTAAGAAAGACTAAGCTAA,1.6,2.24,2.5,1.91,2.17,2.09,0.091,0.851
CGTCCAAGGTCAGAGAGGTCAGTGCATGCCGAGT,5.13,6.03,6.95,3.49,5.11,4.21,2.91,6.02
TAGCCTAGGTCATGCCGGCCAGTATAGTGTCGGC,2.79,3.6,3.93,0.522,2.62,2.72,0.854,0.14
CGAACTAGGTCAGGACAGGACAGTGAAGGATGAT,2.54,2.87,4.34,0.359,1.59,3.71,1.28,-0.189
CAAACTAGGTCAAGAGGTCCAAGTCCGCTTCCCG,3.2,4.03,4.37,1.42,2.65,2.55,0.871,1.74
GCTGCTAGGTCAAGTTGGTCAGCTAACGGGTACG,3.78,4.49,5.42,1.81,3.03,2.96,1.13,0.704
TTGCCTAGGTCATTCAGGGGCCAGTATAGAAAGC,3.3,6.09,4.46,2.14,2.76,3.48,0.747,1.75
ATCTCTAGGTAACAAGTTCAGCGAAAGAGAGGAC,2.17,2.04,1.72,0.87,1.27,1.74,0.96,3
CAAACTAGGTCAAAGGTCAAATTCGAGCCAACCA,4.86,8.92,7.49,3.06,10.2,4.77,1.67,3.08
GCTAGCAGGCCATTTGGGTCACACAATGACGGGC,1.93,1.23,1.48,-0.0753,1.2,2.03,0.818,0.18
GCGACTGGGGCATCAGAAGGTTACCATAACTTAA,1.73,1.74,1.06,0.112,0.743,1.24,-0.47,-0.299
ATCTCTAGGTAAAGATAGGTCAGTGAATGCAAAT,2.4,1.84,1.85,0.189,1.2,2.02,0.451,0.412
